Measured values taken from the supplement of paper PMC6555819.

Assays:
Assay in all cases: PBM binding z-score (relative to random genomic background probes); higher = stronger binding; sequences stand for … in GC…GCGATTGACAGCGTAGAATGAAGG
[1] = test system: FXR:RXRa (NR concentration 270 nM, RXRa partner concentration 90 nM)
Outline: (§1)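 Scanned fluorescence from custom Agilent 4×180K protein-binding microarrays was regression-normalized. Binding z-scores use random background probes as reference. Ligand-free nuclear receptor dimers were incubated on the arrays for 1 h and detected with antibodies against each partner (one per run).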

[2] = test system: LXRa:RXRa (NR concentration 270 nM, RXRa partner concentration 90 nM)
Outline: as §1

[3] = test system: LXRa homodimer (NR concentration 270 nM)
Outline: as §1

[4] = test system: LXRb:RXRa (NR concentration 270 nM, RXRa partner concentration 90 nM)
Outline: as §1

[5] = test system: LXRb homodimer (NR concentration 270 nM)
Outline: as §1

[6] = test system: PPARa:RXRa (NR concentration 270 nM, RXRa partner concentration 90 nM)
Outline: as §1

[7] = test system: PPARg:RXRa (NR concentration 180 nM, RXRa partner concentration 90 nM)
Outline: as §1

[8] = test system: PPARg:RXRa 270nM:90nM, anti-RXR (NR concentration 270 nM, RXRa partner concentration 90 nM)
Outline: as §1

[9] = test system: PPARg:RXRa 30nM:10nM, anti-RXR (NR concentration 30 nM, RXRa partner concentration 10 nM)
Outline: as §1

[10] = test system: PPARg:RXRa 90nM:30nM, anti-RXR (NR concentration 90 nM, RXRa partner concentration 30 nM)
Outline: as §1

[11] = test system: PPARg:RXRa DBDmut IVT, anti-RXR (DBD mutation: RXRa K156A/R161A, NR concentration 270 nM, RXRa partner concentration 90 nM)
Outline: as §1

[12] = test system: PPARg:RXRa IVT, anti-PPARg (NR concentration 270 nM, RXRa partner concentration 90 nM)
Outline: as §1

[13] = test system: PPARg DBDmut:RXRa IVT, anti-PPARg (DBD mutation: PPARg1 K132A/R137A, NR concentration 270 nM, RXRa partner concentration 90 nM)
Outline: as §1

[14] = test system: PPARg DBDmut IVT, anti-PPARg (DBD mutation: PPARg1 K132A/R137A, NR concentration 270 nM)
Outline: as §1

[15] = test system: PPARg homodimer (NR concentration 180 nM)
Outline: as §1

[16] = test system: PXR:RXRa (NR concentration 270 nM, RXRa partner concentration 90 nM)
Outline: as §1

[17] = test system: PXR homodimer (NR concentration 270 nM)
Outline: as §1

[18] = test system: RARa:RXR (NR concentration 270 nM, RXRa partner concentration 90 nM)
Outline: as §1

[19] = test system: RARa homodimer (NR concentration 270 nM)
Outline: as §1

[20] = test system: RARb:RXRa (NR concentration 270 nM, RXRa partner concentration 90 nM)
Outline: as §1

Row | Sequence | PBM binding z-score [1] | PBM binding z-score [2] | PBM binding z-score [3] | PBM binding z-score [4] | PBM binding z-score [5] | PBM binding z-score [6] | PBM binding z-score [7] | PBM binding z-score [8] | PBM binding z-score [9] | PBM binding z-score [10] | PBM binding z-score [11] | PBM binding z-score [12] | PBM binding z-score [13] | PBM binding z-score [14] | PBM binding z-score [15] | PBM binding z-score [16] | PBM binding z-score [17] | PBM binding z-score [18] | PBM binding z-score [19] | PBM binding z-score [20]
1 | TCTCGTTGGTCAAAGGTCACACACTCGAAATGCG | 6.33 | 5.68 | 4.45 | 5.88 | 2.23 | 6.57 | 9.51 | 8.55 | 7.87 | 9.27 | 2.72 | 5.29 | 0.705 | 2.09 | 5.26 | 5.86 | 2.2 | 7.31 | 3.39 | 5.27
2 | ATCTCTAGGTAACCTAGTTCAGTGAATGCCGAAC | 0.745 | 1.07 | 0.16 | 1.26 | 0.421 | 2.24 | 1.69 | 1.42 | 0.221 | 0.568 | 4.08 | 4.62 | 1.92 | 1.24 | 1.02 | 1.02 | 0.262 | 0.692 | 0.202 | 0.704
3 | ACTTACGGGTCAACGAGGTTATAGTACGCGTATA | 6.84 | 5.12 | 1.1 | 4.53 | 0.951 | 5.76 | 5.66 | 5.72 | 2.24 | 4.29 | 3.12 | 4.22 | 1.99 | 1.76 | 2.88 | 5.39 | 4.31 | 5.61 | 1.04 | 4.13
4 | CGTTCAAGGTCAAGGTCAGTGAAAGAGACTCGAA | 8.13 | 5.69 | 1.57 | 5.06 | 1.66 | 6.33 | 6.87 | 6.8 | 3.49 | 5.56 | 4.65 | 5.44 | 0.946 | 1.3 | 3.58 | 5.02 | 1.3 | 5.02 | 1.49 | 5.9
5 | CCTGCTAGGTCATGGTGAGCTAATCTACAGTATG | 3.57 | 2.37 | -0.17 | 1.56 | -0.467 | 3.41 | 2.55 | 2.76 | 0.872 | 1.78 | 4.15 | 3.71 | 1.17 | 0.341 | 0.897 | 1.14 | -0.321 | 2.29 | -0.0406 | 3.77
6 | GATACAGGGTCAAGGCCGGAGTACGCGTATTGAT | 6.13 | 4.13 | 0.0137 | 3.51 | -0.495 | 5.66 | 5.78 | 5.32 | 1.81 | 3.85 | 2.69 | 3.81 | -0.0401 | 0.122 | 1.8 | 3.56 | 0.0329 | 4.01 | 0.567 | 4.55
7 | CCTGCTAGGTCAATGGTCAGATAAAGCAGCTCGC | 2.9 | 2.29 | 0.316 | 1.61 | -0.124 | 3.15 | 4.67 | 5.1 | 2.77 | 4.96 | 4.27 | 4 | -0.328 | -0.659 | 1.01 | 0.646 | -0.497 | 1.44 | 0.218 | 3.65
8 | TCTTGTAGATTAAGCAGGTTAAGAAAGCCTGAGT | 0.514 | 0.349 | -0.181 | 0.403 | -0.31 | 0.868 | -0.488 | 1.37 | 2.84 | 2.08 | 1.64 | 0.902 | 0.0777 | 0.04 | -0.0749 | 0.401 | 0.0794 | 0.419 | 0.0226 | 0.106
9 | CCTCGGTGGACAACAGGAGGTCAGAGCTGCCAGA | 0.578 | 1.81 | 1.76 | 1.05 | -0.647 | 1.67 | 0.123 | 0.139 | -0.911 | -0.207 | -0.628 | 0.0551 | -1.3 | -1.14 | 0.735 | 1.53 | 0.332 | 1.77 | 0.503 | 1.93
10 | TAGCCTAGGTCATGCGGGCCAGTCTAGTGTCGGC | 3.89 | 3.03 | -0.0115 | 1.36 | -0.0777 | 3.43 | 2 | 2.23 | -0.051 | 0.877 | 1.3 | 2.93 | 0.182 | 0.146 | 0.871 | 1.4 | -0.585 | 2.48 | -0.19 | 3.86
11 | CCGTACGGGTCACTGACAGGTTATAGCATTTGGA | 5.54 | 4.34 | 0.355 | 3.7 | -0.392 | 5.35 | 3.75 | 4.06 | 0.781 | 2.52 | 1.03 | 2.52 | -0.133 | -0.747 | 1.58 | 3.74 | -0.0858 | 4.79 | 0.0778 | 4
12 | GCTAGTTGGACAGTAAAAGGTCACACACCGGTCG | 2.82 | 4.25 | 4.25 | 4.22 | 0.188 | 4.4 | 2.61 | 3.78 | 1.89 | 3.36 | 0.431 | 2.16 | -0.417 | -0.407 | 3.24 | 4.68 | 1.09 | 5.53 | 1.25 | 3.95
13 | TCTGCAAGGTCAACGATGGTCAGCTAATCTGCTA | 6.64 | 5.29 | 0.751 | 4.06 | 0.582 | 5.41 | 4.78 | 4.95 | 2.86 | 4.09 | 3.02 | 3.91 | -0.02 | -0.552 | 2.84 | 4.57 | 0.31 | 4.65 | 0.319 | 5.27
14 | GCGACTGGGGCATCAGCACGTTACCATAACTTAA | -0.278 | -0.417 | -0.429 | 0.31 | -0.932 | 0.476 | 0.927 | 0.64 | -0.0937 | 0.15 | 3.89 | 3 | 0.00267 | -0.723 | -0.048 | -0.493 | -0.113 | -0.399 | -0.0529 | 0.327
